# Screens: PubChem, SRMLSC
# Sampled rows, rich in hits. Any-hit rate of the full collection: about 6.5%.
# Fluor 339 460: intrinsic fluorescence of library compounds, ex339/em460 – biochemical, MLSMR library, data from DPM-DC assay, artefact control, profiling panel; compound autofluorescence, ex339/em460 nm, NADH buffer; stronger effect = higher value; 1 = no-compound wells, NADH background; fluorescence fold increase at 10 µM; 65,000 compounds, 5.5% hits; AID 709;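 active = at 10 µM, mean starting fluorescence two-fold or more over control wells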;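 note: signal is the first read of a kinetic run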
# A340 absorber: absorbance at 340 nm. 65,000 tested, under 10 active. compound absorbance at 340 nm, fold over control. AID 708. fold change at 10 µM;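 active = at 10 µM dose, initial 340 nm absorbance at least 2 fold that of control wells; inactive = change under 2 fold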;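 note: initial absorbance extrapolated from kinetic A340 decline of NADH oxidation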
# DPM-DC inhibit: S. pneumoniae DPM-DC inhibition | purified DPM-DC, PK/LDH coupled NADH fluorescence | calls only at 10 µM | 65,000 compounds, 0.49% hits;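 active = the 320 compounds with the highest percent inhibition in the single-dose primary screen, excluding strongly autofluorescent ones, cut at about 32% in these data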;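 note: kinetic rate of NADH fluorescence loss reporting ADP formed by the decarboxylase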
# NADH coupling: blocks coupling enzymes of NAD/NADH assays. coupled PK/LDH NADH assays, four targets. IC50, µM (doses to about 10 µM). 65,000 compounds, 0.02% hits;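 active = single-dose screening hits from any of four coupled enzyme assays that gave an IC50 when retested across doses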;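 note: the DPM-DC format reads NADH fluorescence rather than 340 nm absorbance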
# MK inhibit: inhibitors of Streptococcus pneumoniae mevalonate kinase; purified MK, PK/LDH-coupled NADH absorbance 340 nm; inhibition, % at 10 µM; 65,000 compounds, 0.48% hits; AID 555;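 active = ranked among the strongest by inhibition in the single 10 µM screen, a fixed top-ranked set picked for dose follow-up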
# Spn PMK inh: inhibitors of Streptococcus pneumoniae phosphomevalonate kinase; AID 539; purified PMK, PK/LDH-coupled NADH absorbance 340 nm; inhibition, % at 10 µM; 65,000 compounds, 0.49% hits;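 active = top-ranked compounds by inhibition in the single 10 µM screen, taking a fixed number of the strongest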
# Numbers stand for hits; – = inactive; · = no result given; + = active, no number.
SMILES,Fluor 339 460,A340 absorber,DPM-DC inhibit,NADH coupling,MK inhibit,Spn PMK inh
CCCCN(C)CCNC(=O)c1c[nH]c2ccc(S(=O)(=O)N(CC)CC)cc2c1=O,3.2,–,–,–,–,–
CCCCCC(=O)Nc1cc(N(C)C)nc2ccccc12,2.19,–,·,–,–,–
COc1ccc(CN(Cc2cc3cc4c(cc3[nH]c2=O)OCO4)C(=O)NC2CCCCC2)cc1,2.49,–,–,–,–,–
Cn1c(CC(=O)Nc2ccccc2)nnc1SCCOc1ccccc1,–,–,–,–,–,–
N#Cc1nc(-c2ccccc2Cl)oc1NCc1ccco1,–,–,–,–,–,–
O=C(Nc1ccc(N2CCOCC2)cc1)C1CC1,–,–,–,–,–,–
O=C(NC1CCCCCCC1)c1c(O)c2ccccc2[nH]c1=O,–,–,–,–,–,–
CCn1c2ccccc2c2cc(C3C(C#N)=C(C)NC(C)=C3C#N)ccc21,4.8,–,·,–,–,–
CCOC(=O)c1c(NC(=O)Cc2cccs2)sc2c1CCCC2,–,–,–,–,–,–
N#Cc1c(N)nc2c(c1-c1ccncc1)CCCC2,3.2,–,–,–,–,–
CCOC(=O)CSc1nc(N)c(C#N)c(-c2ccc(OC)cc2)c1C#N,–,–,–,–,–,–
CCOc1ccccc1-n1c(SCC(=O)Nc2ccc(CC)cc2)nc2n[nH]c(C)c2c1=N,4.9,–,·,–,–,25
COc1cccc(N2CCN(C3CC(=O)N(c4ccc(C)c(Cl)c4)C3=O)CC2)c1 (stereo not drawn),–,–,–,–,40,–
CCOC(=O)c1c(C)oc2ccc(NS(=O)(=O)c3ccc4c5c(cccc35)C(=O)N4)cc12,–,–,–,–,–,–
COCC(=O)Nc1nc2n(n1)C(c1ccc(Cl)cc1)CC(c1ccc(OC)cc1)N2 (stereo not drawn),2.5,–,–,–,–,–
CCOC(=O)c1cnn2c(C(F)(F)F)cc(-c3ccccc3)nc12,2.2,–,·,–,–,–
Cc1cc(O)c(C=Nc2cccc(Cl)c2)c(=O)o1,–,–,+,–,–,–
COc1cc2c(N3CCOCC3)cc(O)c(CC(=O)Nc3ccccc3)c2cc1OC,3.1,–,·,–,–,–
O=C(NCc1cccs1)C1CCCN(c2nc3ccccc3o2)C1 (stereo not drawn),–,–,–,–,–,25.0
Cc1cccc(N2CCN(C(=O)Cn3sc4nc(C)cc(C)c4c3=O)CC2C)c1 (stereo not drawn),–,–,–,–,–,–
CC1(C)CC(=O)c2cc(OCC(=O)NCc3cccnc3)ccc2O1,5.1,–,·,–,–,–
CS(=O)(=O)N1CCN(C(=O)c2cc(-c3cccs3)nc3ccccc23)CC1,3.9,–,·,–,–,–
CCOc1ccc(OCC)c(NC(=O)CN2CCN(c3cccc(C)c3)CC2)c1,–,–,–,–,71.0,–
O=C(O)CCc1nc2ccccc2n(CCc2ccccc2)c1=O,2.3,–,–,–,–,–
COc1cc(/C=N/n2c(SC)nnc(C(C)(C)C)c2=O)ccc1O,–,–,–,–,–,–
SMILES,Fluor 339 460,A340 absorber,DPM-DC inhibit,NADH coupling,MK inhibit,Spn PMK inh
COc1ccc(C2C(C(N)=O)=C(C)Nc3nc(-c4ccccc4Cl)nn32)c(OC)c1 (stereo not drawn),–,–,–,–,–,–
Cc1c(OCC(=O)OC(C)C)ccc2c3c(c(=O)oc12)CCC3,–,–,–,–,–,–
CCOC(=O)c1cc2sccc2n1CC(=O)N1CCN(C(=O)c2ccco2)CC1,–,–,–,–,–,–
Cc1cc(Cn2ccnc2)c(C)cc1Cn1ccnc1,–,–,–,–,–,–
COC(=O)Cn1c(CCC(=O)O)ccc1-c1ccccc1,2.2,–,·,–,–,–
COC(=O)C1=CNC=C(C(=O)OC)C1c1ccc(C(=O)OC)cc1,2.1,–,·,–,–,–
CCS(=O)(=O)N1CCC(C(=O)NCCc2ccc(C)cc2)CC1,–,–,–,–,–,–
COc1cc2c(cc1OC)-c1cc(NC3CC3)nc(=O)n1CC2,–,–,–,–,–,–
COc1ccc2[nH]c3c(NCCN4CCCCC4)ncnc3c2c1,3.7,–,·,–,–,–
Cc1ccccc1OCCCCc1c(C)n[nH]c1C,–,–,–,–,–,31
Cc1ccc(-c2nc3ccccc3[nH]2)s1,2.5,–,·,–,–,–
CCOC(=O)N1CCN(C(=O)CN(Cc2ccccc2)S(=O)(=O)c2ccc(OC)c(C)c2)CC1,–,–,–,–,+,–
COc1ccc(OC)c(S(=O)(=O)NCCC2=CCCCC2)c1,–,–,–,–,–,–
CN(C)S(=O)(=O)Nc1ccccc1C(N)=O,2.9,–,·,–,–,–
CCS(=O)(=O)N1CCN(Cc2ccccc2OC)CC1,–,–,–,–,–,–
CCn1c(=O)c(C(=O)Nn2c(C)nc3ccccc3c2=O)c(O)c2ccccc21,–,–,–,–,–,–
CN1c2ccccc2-c2nc3ccccc3n2C1c1ccncc1 (stereo not drawn),–,–,–,–,–,–
CCOC(=O)N1CCN(c2nc(-c3cccc(OC)c3)cc(C(F)(F)F)n2)CC1,–,–,–,–,–,–
COC(=O)[C@H](CCSC)NC(=O)Nc1ccc(C)cc1C,–,–,–,–,–,–
NC(=O)c1oc2ccc(Cl)cc2c1N,3.86,–,·,–,–,–
CCN(C(=O)c1cc2cc3ccc(C)cc3nc2o1)c1ccc(OC)cc1,–,–,–,–,–,–
CCc1cc(=O)oc2cc(OCC(=O)N(CC)CC)c(Cl)cc12,–,–,–,–,–,–
COc1ccc(C2C=C(c3ccc(C)cc3)Nc3ncnn32)cc1 (stereo not drawn),2.35,–,·,–,–,–
CC1CN(S(=O)(=O)c2cccc(C(=O)OCC(=O)Nc3ccc4c(c3)OCO4)c2)CC(C)O1 (stereo not drawn),–,–,–,–,–,–
CCOc1ccc(CN2CCN(S(=O)(=O)c3ccc(NC(C)=O)cc3)CC2)cc1OC,–,–,–,–,63,–
SMILES,Fluor 339 460,A340 absorber,DPM-DC inhibit,NADH coupling,MK inhibit,Spn PMK inh
CCOc1ccc(Nc2nc(Cc3nnc(SCC(N)=O)o3)cs2)cc1,–,–,–,–,–,28
Cn1cc(NC(=O)c2cc(NC(=O)c3cc(NC=O)cn3C)cn2C)cc1C(=O)NCCC(=N)N,–,–,–,–,–,–
CCCC(=O)Nc1nn(CCC)c2nc3ccccc3cc12,–,–,–,–,–,–
COc1cccc(N2CCN(C3CC(=O)N(c4ccc(F)c(Cl)c4)C3=O)CC2)c1 (stereo not drawn),–,–,–,–,–,–
CC(C)n1nnnc1SCC(=O)Nc1ccccc1N1CCOCC1,–,–,–,–,–,+
CCN(CC)S(=O)(=O)c1ccc2c3c(cccc13)C(=O)N2,2.2,–,·,–,–,–
CN1CCN(C(=O)CSc2nc(-c3cccs3)ccc2C#N)CC1,2.3,–,·,–,–,–
O=C(Nc1ccc(Cl)cc1)c1cc2nc(-c3ccco3)cc(C(F)(F)F)n2n1,2.5,–,–,–,–,–
CCCn1nc(NC(=O)c2ccncc2)c2cc3ccccc3nc21,–,–,–,–,–,–
Fc1ccc(-c2cc3nc(-c4ccccc4)cc(N4CCOCC4)n3n2)cc1,2.1,–,·,–,–,–
